Assay results from PubChem BioAssay (NCI).
About 79,000 compounds went through this panel and 15% of them were active in at least one assay; those are over-represented in the sample as a whole. Calls of active or inactive are those of the source. No stated cut-off is given here; in the data, active means growth inhibition above about 70%; inactive means the rest.

Columns and labels:
[1] = NCI Yeast Anticancer Drug Screen. Data for the rad52 strain (AID 147);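 further: 0% = growth of vehicle-treated control cultures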; conditions: S. cerevisiae rad52 mutant growth inhibition, stronger effect = higher value
In short: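 Screen used a yeast mutant impaired in DNA repair. After compound exposure, growth was measured. Values reflect inhibition compared with vehicle-treated cells.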

[2] = NCI Yeast Anticancer Drug Screen. Data for the wt1 strain (AID 149);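 further: 0% = growth of vehicle-treated wt1 cultures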; conditions: S. cerevisiae wt1 strain (SPY 50644) growth inhibition, stronger effect = higher value
In short: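 Measured: growth of wt1 yeast under compound versus vehicle treatment, reported as inhibition.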

[3] = NCI Yeast Anticancer Drug Screen. Data for the rad50EPP+ strain (AID 151);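 further: 0% = growth of vehicle-treated control cultures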; conditions: S. cerevisiae rad50 mutant strain, stronger effect = higher value
In short: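 Exposing the rad50EPP+ strain to each compound, growth was compared with vehicle-only cultures to give inhibition.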

[4] = NCI Yeast Anticancer Drug Screen. Data for the mgt1 strain (AID 153); conditions: S. cerevisiae mgt1 mutant growth inhibition, stronger effect = higher value
In short: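 Genetically defined yeast (mgt1) treated with compound; inhibition of growth expressed against vehicle-treated controls.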

[5] = NCI Yeast Anticancer Drug Screen. Data for the rad50 strain (AID 155);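 further: 0% = growth of vehicle-only cultures of the same strain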; conditions: S. cerevisiae rad50 strain growth inhibition, stronger effect = higher value
In short: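 Growth of the mutant yeast was measured after compound exposure and referenced to vehicle-treated cultures.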

[6] = NCI Yeast Anticancer Drug Screen. Data for the mec2-1 strain (AID 157); conditions: S. cerevisiae mec2-1 strain, stronger effect = higher value
In short: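 Readout is yeast growth inhibition, normalised to vehicle-treated controls, in the mec2-1 strain exposed to compound.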

[7] = NCI Yeast Anticancer Drug Screen. Data for the rad14 strain (AID 159);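 further: 0% = growth of vehicle-treated control cultures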; conditions: S. cerevisiae rad14 strain growth inhibition, stronger effect = higher value
In short: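 Here, inhibition of yeast growth was measured after compound exposure, using a strain with a genetic defect in DNA damage repair and vehicle-treated cultures as the reference.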

[8] = NCI Yeast Anticancer Drug Screen. Data for the sgs1 mgt1 strain (AID 161);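 further: 0% = growth of cultures given vehicle only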; conditions: S. cerevisiae sgs1 mgt1 strain, stronger effect = higher value
In short: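 Compounds are added to genetically altered yeast, and growth is compared with cultures given vehicle alone to give percent inhibition.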

[9] = NCI Yeast Anticancer Drug Screen. Data for the CLN2oe strain (AID 163);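 further: 0% = growth of vehicle-only control cultures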; conditions: S. cerevisiae CLN2oe strain, stronger effect = higher value
In short: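 Values reflect how much compound exposure reduced yeast growth, referenced to vehicle-exposed cells. Assay organism is a strain with a defined genetic change affecting cell-cycle control.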

[10] = NCI Yeast Anticancer Drug Screen. Data for the cln2 rad14 strain (AID 165);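 further: 0% = growth equal to vehicle treated cultures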; conditions: S. cerevisiae cln2 rad14 strain, stronger effect = higher value
In short: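 Relative to vehicle controls, growth inhibition of compound-treated cln2 rad14 yeast was recorded.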

[11] = NCI Yeast Anticancer Drug Screen. Data for the bub3 strain (AID 167); conditions: S. cerevisiae bub3 mutant strain, stronger effect = higher value
In short: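 Whole-cell yeast assay. The mutant strain was incubated with compounds, and growth inhibition was determined by comparison with vehicle-treated cells.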

[12] = NCI Yeast Anticancer Drug Screen. Data for the wt2 strain (AID 169);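 further: 0% = growth of vehicle-treated yeast cultures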; conditions: S. cerevisiae wt2 strain growth inhibition, stronger effect = higher value
In short: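 Values express reduction in yeast growth under compound treatment, referenced to vehicle-treated cells.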

[13] = NCI Yeast Anticancer Drug Screen. Data for the mlh1 strain (AID 171);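 further: 0% = growth of vehicle-treated control cultures of the same strain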; conditions: S. cerevisiae mlh1 strain growth inhibition, stronger effect = higher value
In short: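 Steps: expose the defined-mutant yeast strain to compound; expose a parallel culture to vehicle; measure growth; express compound effect as inhibition relative to the vehicle culture.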

[14] = NCI Yeast Anticancer Drug Screen. Data for the sgs1 strain (AID 173);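 further: 0% = growth of vehicle-only control cultures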; conditions: S. cerevisiae sgs1 mutant, stronger effect = higher value
In short: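 Treat defined-mutant yeast with compound; measure growth; calculate inhibition relative to vehicle-treated cells.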

[15] = NCI Yeast Anticancer Drug Screen. Data for the mlh1 rad18 strain (AID 175); conditions: S. cerevisiae mlh1 rad18 strain growth inhibition, stronger effect = higher value
In short: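 Test agents were incubated with a yeast strain of defined genotype (DNA damage repair defect). Inhibition of growth was derived by comparison with vehicle-exposed cultures.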

[16] = NCI Yeast Anticancer Drug Screen. Data for the rad18 strain (AID 177); conditions: S. cerevisiae rad18 mutant growth inhibition, stronger effect = higher value
In short: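 A genetically defined yeast mutant impaired in DNA damage repair was treated with test compounds, then its growth was measured against cultures receiving vehicle alone.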

[17] = at 5.0 µM (retest, dose inferred, filed as 0.5)
[18] = at 50.0 µM (retest, dose inferred, filed as 5.0)

Measured: growth inhibition

CNC(=O)OCc1c(COC(=O)NC)c2n(c1C)-c1ccc(OC)cc1CCC2
inactive: [1]; at 1.2 µM -18% | [1]; at 3.7 µM -24% | [1]; at 11.0 µM -20% | [2]; at 1.2 µM -45% | [2]; at 3.7 µM -53% | [2]; at 11.0 µM -57% | [3]; at 1.2 µM -6% | [3]; at 3.7 µM -7% | [3]; at 11.0 µM -8% | [3]; at 33.0 µM 6% | [3]; at 100.0 µM 15% | [4]; at 1.2 µM -32% | [4]; at 3.7 µM -35% | [4]; at 11.0 µM -34% | [5]; at 1.2 µM -35% | [5]; at 3.7 µM -38% | [5]; [17] 25% | [5]; at 11.0 µM -43% | [6]; at 1.2 µM -61% | [6]; at 3.7 µM -29% | [6]; [17] 2% | [6]; at 11.0 µM -52% | [7]; at 1.2 µM -36% | [7]; at 3.7 µM -16% | [7]; at 11.0 µM -23% | [8]; [17] 17% | [9]; at 1.2 µM -12% | [9]; at 3.7 µM -16% | [9]; at 11.0 µM -5% | [10]; [17] 45% | [11]; at 1.2 µM -16% | [11]; at 3.7 µM -26% | [11]; [17] 45% | [11]; at 11.0 µM -30% | [12]; at 1.2 µM 8% | [12]; at 3.7 µM 9% | [12]; at 11.0 µM -7% | [12]; at 33.0 µM 66% | [13]; at 1.2 µM -42% | [13]; at 3.7 µM -31% | [13]; at 11.0 µM -47% | [14]; at 1.2 µM -15% | [14]; at 3.7 µM -15% | [14]; at 11.0 µM -16% | [15]; [17] 17% | [16]; at 1.2 µM -45% | [16]; at 3.7 µM -43% | [16]; at 11.0 µM -48%
active: [1]; at 33.0 µM 96% | [1]; at 100.0 µM 99% | [2]; at 33.0 µM 96% | [2]; at 100.0 µM 100% | [4]; at 33.0 µM 98% | [4]; at 100.0 µM 99% | [5]; at 33.0 µM 95% | [5]; [18] 99% | [5]; at 50.0 µM 85.7% | [5]; at 100.0 µM 99% | [6]; at 33.0 µM 95% | [6]; [18] 99% | [6]; at 50.0 µM 89.1% | [6]; at 100.0 µM 99% | [7]; at 33.0 µM 98% | [7]; at 100.0 µM 100% | [8]; [18] 99% | [8]; at 50.0 µM 90% | [9]; at 33.0 µM 87% | [9]; at 100.0 µM 100% | [10]; [18] 98% | [10]; at 50.0 µM 88.2% | [11]; at 33.0 µM 97% | [11]; [18] 100% | [11]; at 50.0 µM 87.2% | [11]; at 100.0 µM 99% | [12]; at 100.0 µM 98% | [13]; at 33.0 µM 98% | [13]; at 100.0 µM 99% | [14]; at 33.0 µM 95% | [14]; at 100.0 µM 99% | [15]; [18] 98% | [15]; at 50.0 µM 86.9% | [16]; at 33.0 µM 96% | [16]; at 100.0 µM 98%

Nc1nc2ccc(NCc3ccc(C(=O)NC(CCC(=O)O)C(=O)O)cc3)cc2c(=O)[nH]1 (stereo unspecified)
inactive: [1]; at 1.2 µM -15% | [1]; at 3.7 µM -35% | [1]; at 11.0 µM -21% | [1]; at 33.0 µM 32% | [2]; at 1.2 µM -6% | [2]; at 3.7 µM -17% | [2]; at 11.0 µM -19% | [2]; at 33.0 µM 3% | [2]; at 100.0 µM 55% | [3]; at 1.2 µM 7% | [3]; at 3.7 µM -24% | [3]; at 11.0 µM -9% | [3]; at 33.0 µM -18% | [3]; at 100.0 µM 5% | [4]; at 1.2 µM -14% | [4]; at 3.7 µM -14% | [4]; at 11.0 µM -24% | [4]; at 33.0 µM 0% | [4]; at 100.0 µM 26% | [5]; at 1.2 µM 7% | [5]; at 3.7 µM -19% | [5]; [17] 3% | [5]; at 11.0 µM 9% | [5]; at 33.0 µM 23% | [5]; [18] 18% | [5]; at 50.0 µM 22.1% | [6]; at 1.2 µM -4% | [6]; at 3.7 µM 1% | [6]; [17] -3% | [6]; at 11.0 µM 8% | [7]; at 1.2 µM -20% | [7]; at 3.7 µM -19% | [7]; at 11.0 µM -31% | [7]; at 33.0 µM -5% | [7]; at 100.0 µM 55% | [8]; [17] 21% | [8]; [18] 18% | [8]; at 50.0 µM 25% | [9]; at 1.2 µM 10% | [9]; at 3.7 µM 7% | [9]; at 11.0 µM -5% | [9]; at 33.0 µM 2% | [9]; at 100.0 µM 6% | [10]; [17] 25% | [10]; [18] 25% | [10]; at 50.0 µM 8.85% | [11]; at 1.2 µM -7% | [11]; at 3.7 µM 6% | [11]; [17] 12% | [11]; at 11.0 µM -4% | [11]; at 33.0 µM 6% | [11]; [18] -24% | [11]; at 50.0 µM 30.9% | [12]; at 1.2 µM -24% | [12]; at 3.7 µM -23% | [12]; at 11.0 µM -22% | [12]; at 33.0 µM -26% | [12]; at 100.0 µM -17% | [13]; at 1.2 µM -5% | [13]; at 3.7 µM 2% | [13]; at 11.0 µM 0% | [13]; at 33.0 µM 11% | [13]; at 100.0 µM 39% | [14]; at 1.2 µM -3% | [14]; at 3.7 µM 9% | [14]; at 11.0 µM 6% | [14]; at 33.0 µM 6% | [14]; at 100.0 µM 51% | [15]; [17] 6% | [15]; [18] 2% | [15]; at 50.0 µM 59.4% | [16]; at 1.2 µM -11% | [16]; at 3.7 µM 1% | [16]; at 11.0 µM -12% | [16]; at 33.0 µM 5% | [16]; at 100.0 µM 63%
active: [1]; at 100.0 µM 74% | [5]; at 100.0 µM 77% | [6]; at 33.0 µM 92% | [6]; [18] 81% | [6]; at 50.0 µM 75.3% | [6]; at 100.0 µM 97% | [11]; at 100.0 µM 76%
